PubChem BioAssay AID588453 (National Center for Advancing Translational Sciences (NCATS), 2011)
Among all 390,000 compounds or so, about 4,000 (1%) were called active. Not shown: some 4% with an inconclusive outcome. This excerpt belongs to a sample that is enriched for actives. Values without a mark were called inactive. Calls follow the shape of the dose curve; as a rule, active = well fitted inhibition curve with a large enough effect; inconclusive = small, poorly fitted or top-dose-only effect; inactive = no such curve, though single readings can be large or run the other way.
% is scaled to controls: 0 for no effect and ±100 for the full control effect; potency is read from the fitted curve at half-maximal effect.
Also: nearly all actives have a fitted effect of over 65% in size.

These compounds were tested against Thioredoxin reductase 1, cytoplasmic (Rattus norvegicus) (UniProt O89049) (assay: qHTS Assay for Inhibitors of Mammalian Selenoprotein Thioredoxin Reductase 1 (TrxR1): qHTS). Conditions: recombinant rTrxR1, NADPH fluorescence consumption, selenite substrate; series mostly up to 114 µM; activity change, negative = inhibition: at the top concentration.
Chain of Thioredoxin reductase 1, cytoplasmic (Rattus norvegicus) (O89049 whole entry, looked up): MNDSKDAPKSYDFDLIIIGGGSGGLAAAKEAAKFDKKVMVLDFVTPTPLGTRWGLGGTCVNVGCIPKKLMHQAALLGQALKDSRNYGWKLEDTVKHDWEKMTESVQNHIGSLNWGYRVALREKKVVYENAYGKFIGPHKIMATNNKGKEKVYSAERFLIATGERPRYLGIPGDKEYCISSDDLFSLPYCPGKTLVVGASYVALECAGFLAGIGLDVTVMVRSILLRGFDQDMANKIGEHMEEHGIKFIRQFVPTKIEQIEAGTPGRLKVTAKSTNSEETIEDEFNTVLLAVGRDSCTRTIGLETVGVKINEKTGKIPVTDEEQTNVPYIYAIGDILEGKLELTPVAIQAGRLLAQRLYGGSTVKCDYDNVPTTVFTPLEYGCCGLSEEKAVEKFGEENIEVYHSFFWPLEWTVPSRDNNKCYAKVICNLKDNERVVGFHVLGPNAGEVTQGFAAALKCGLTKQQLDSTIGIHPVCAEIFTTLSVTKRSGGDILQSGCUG
Outline: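 Rat TrxR1 (90 nM in the dispensed reagent) was pre-reduced with 400 uM NADPH for 5 min at room temperature, then incubated with compound for 15 min. After 400 uM selenite was added, NADPH fluorescence (Ex 340/Em 450 nm) was followed for 8 min.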
With `COc1cc(C(=S)N2CCOCC2)cc(OC)c1OC(=O)c1ccc([N+](=O)[O-])cc1[N+](=O)[O-]` the “activity change, negative = inhibition” value was 7.04% [at 57.1 µM]. For `COc1ccccc1/C=C/c1nc(C#N)c(NC(C)c2ccccc2)o1` (stereo unspecified), the “activity change, negative = inhibition” value was 80.7%. `O=C(NCCS(=O)(=O)N1CCN(c2ccc(F)cc2)CC1)c1ccccc1Br` was tested, and the “activity change, negative = inhibition” value was 15.9% [at 57.1 µM]. For `O=C(/C=C/c1ccco1)NC(=S)N1CCCCC1`, the Potency was 28.2 µM (active). In the case of `Cc1cccc(N2CCN(C3=C(c4ccccc4)C(=O)c4ccccc43)CC2)c1C`, the “activity change, negative = inhibition” value is reported as 3%. `CCOc1cccc(CC(=O)N2CCc3c([nH]c4ccccc34)C2c2ccc(F)cc2)c1OCC` (stereo unspecified) was tested, and the activity change, negative = inhibition was 38.1% [at 57.1 µM]. For `COc1ccc(C(CCN2CCOCC2)c2c(OC)cc(OC)c3c2OC(=O)CC3c2ccc(OC)cc2)cc1` (stereo unspecified), the “activity change, negative = inhibition” value was 19.8% [at 57.1 µM]. For `CN(C)c1ccc(/C=C/c2sc3ccccc3[n+]2CCCCBr)cc1`, the “activity change, negative = inhibition” value was 26%. In the case of `O=c1[nH]c2cc(Br)ccc2n2cccc12`, the “activity change, negative = inhibition” value is reported as 10.7%. `O=C(Nc1ccccc1Cl)/C(Cl)=C(\Cl)S(=O)c1ccccc1` (stereo unspecified) was tested, and the Potency was 0.398 µM (active). For `CC1(C)Cc2ccccc2-c2c[nH]c(=O)n21`, the “activity change, negative = inhibition” value was 3.99%. `Cc1cccc(-c2nnc(SCC(=O)N3CCCc4ccccc43)o2)c1` was tested, and the “activity change, negative = inhibition” value was -0.491%. In the case of `COCc1ccc(C(=O)N2CCc3c([nH]c4ccccc34)C2c2ccccn2)s1` (stereo unspecified), the “activity change, negative = inhibition” value is reported as 29.7% [at 57.1 µM]. In the case of `CC(C)(C(=O)NO)c1ccccc1`, the “activity change, negative = inhibition” value is reported as 20%. In the case of `Cc1ccc(CN(C(=O)COc2ccc(Cl)cc2C)C2CCS(=O)(=O)C2)o1` (stereo unspecified), the “activity change, negative = inhibition” value is reported as -11.1%. `CCOc1cccc2c1N[C@@H](c1ccc(C(=O)O)cc1)[C@H]1CC=C[C@@H]21` was tested, and the Potency was 11.2 µM (active). For `COc1ccccc1C(=O)OCC(=O)NCCNC(=O)COC(=O)c1ccccc1OC`, the “activity change, negative = inhibition” value was -10.2%. For `Cc1ccc(COC(=O)CN2C(=O)NC3(CCCC3)C2=O)cc1`, the “activity change, negative = inhibition” value was 27.7%. In the case of `Cc1ccc(S(=O)(=O)N(Cc2nc(-c3ccc(Cl)cc3)no2)C2CCCCC2)cc1`, the “activity change, negative = inhibition” value is reported as 32.3%. With `COc1ccc(S(=O)(=O)N/N=C\c2ccc(OC)c(COc3ccc(C)cc3[N+](=O)[O-])c2)cc1` the “activity change, negative = inhibition” value was -5.22%. `Cc1cc(C)nc(NC(=O)Nc2ccccc2C(F)(F)F)n1` was tested, and the “activity change, negative = inhibition” value was 6.03% [at 57.1 µM]. In the case of `COc1ccc(N2CCN(C(=O)C3CCCN(C(=O)c4cc5sccc5n4C)C3)CC2)cc1` (stereo unspecified), the “activity change, negative = inhibition” value is reported as -11%. `Clc1cccc(-c2nc3nc4ccccc4nc3n2Cc2ccco2)c1` was tested, and the Potency was 7.94 µM (active). With `CCOc1ccc(C2CC(=O)c3c([nH]c(C(=O)OCc4ccccc4)c3C)C2)cc1` (stereo unspecified) the “activity change, negative = inhibition” value was 23%. With `CCn1c(C)c(C)c2cc(C(=O)NCCc3cc(OC)ccc3OC)ccc21` the “activity change, negative = inhibition” value was 18.4% [at 57.1 µM]. With `COc1ccc(OC)c(CNC(=O)c2c3c(nc4ccccc24)C(=O)N(C2CCCCC2)C3)c1` the “activity change, negative = inhibition” value was 5.43% [at 57.1 µM].
